This passage reports growth inhibition results from PubChem BioAssay (NCI).

Each structure is given as a SMILES string. About 79,000 compounds went through this panel and 15% of them were active in at least one assay; those are over-represented in the sample as a whole. Values without a mark were called inactive. Calls of active or inactive are those of the source. Rule as the data show it: active = growth inhibition above about 70%; inactive = the rest.

Test [1] in a line: NCI Yeast Anticancer Drug Screen. Data for the rad50 strain (AID 155).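 Also: 0% = growth of vehicle-only cultures of the same strain.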 The conditions noted are these: S. cerevisiae rad50 strain growth inhibition, hits give high values. Summed up: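 Genetically altered yeast (DNA repair pathway); compound treatment; growth inhibition vs vehicle ctrl.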
A short description of test [2]: NCI Yeast Anticancer Drug Screen. Data for the mec2-1 strain (AID 157). As to conditions: S. cerevisiae mec2-1 strain, hits give high values. The procedure, abridged:
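Vehicle-treated cultures served as reference for growth inhibition of compound-exposed mec2-1 yeast.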

Test [3] in a line: NCI Yeast Anticancer Drug Screen. Data for the sgs1 mgt1 strain (AID 161).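 Also: 0% = growth of cultures given vehicle only.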 As to conditions: S. cerevisiae sgs1 mgt1 strain, hits give high values. Summed up: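 Mutant yeast exposed to compound; growth scored against vehicle-only wells.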
Test [4] can be described thus: NCI Yeast Anticancer Drug Screen. Data for the cln2 rad14 strain (AID 165).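 Also: 0% = growth equal to vehicle treated cultures.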 As to conditions: S. cerevisiae cln2 rad14 strain, hits give high values. The procedure, abridged:
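Each compound was tested on cln2 rad14 yeast. Inhibition of growth was calculated against vehicle-exposed controls.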

Test [5] in a line: NCI Yeast Anticancer Drug Screen. Data for the bub3 strain (AID 167). The conditions noted are these: S. cerevisiae bub3 mutant strain, hits give high values. Summed up: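 Yeast carrying a defined mutation is treated with each compound, and growth is compared with that of vehicle-exposed cells to give inhibition.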
Test [6] in a line: NCI Yeast Anticancer Drug Screen. Data for the mlh1 rad18 strain (AID 175). As to conditions: S. cerevisiae mlh1 rad18 strain growth inhibition, hits give high values. Summed up:
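Vehicle-treated cultures served as the reference for growth inhibition in a yeast strain carrying DNA damage repair alterations exposed to each compound.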

Setting [7] is: at 5.0 µM (retest, dose inferred, filed as 0.5).
[8] abbreviates: at 50.0 µM (retest, dose inferred, filed as 5.0).

As to `Cc1ccc(NCCN(C)C)c2c(=O)c3c(O)cccc3sc12`, the growth inhibition in test [1] (setting [7]) was 95% (active); in test [1] (setting [8]), 99% (active); in test [1] (at 50.0 µM), 67.3%; in test [2] (setting [7]), 13%; in test [2] (setting [8]) it was 100% (active); in test [2] (at 50.0 µM), 54.3%. Also, the growth inhibition in test [3] (setting [7]) was 30%; in test [3] (setting [8]), 98% (active); in test [3] (at 50.0 µM) it was 60.7%; in test [4] (setting [7]), 11%; in test [4] (setting [8]) it was 99% (active); in test [4] (at 50.0 µM), 58.7%. For the same compound, the growth inhibition in test [5] (setting [7]) is 9%; in test [5] (setting [8]), 99% (active); in test [5] (at 50.0 µM), 49.5%; in test [6] (setting [7]) it was 29%; in test [6] (setting [8]) it was 99% (active); in test [6] (at 50.0 µM), 55.8%.
For `Cc1ccc(S(=O)(=O)/C=C2\COc3ccccc3C2=O)cc1`, the growth inhibition in test [1] (setting [7]) is 51%; in test [1] (setting [8]) it was 99% (active); in test [1] (at 50.0 µM), 99.2% (active); in test [2] (setting [7]), 65%; in test [2] (setting [8]), 99% (active); in test [2] (at 50.0 µM) it was 99.7% (active). Moreover, the growth inhibition in test [3] (setting [7]) was 90% (active); in test [3] (setting [8]), 100% (active); in test [3] (at 50.0 µM), 99.2% (active); in test [4] (setting [7]), 44%; in test [4] (setting [8]), 99% (active); in test [4] (at 50.0 µM) it was 99% (active). Besides, the growth inhibition in test [5] (setting [7]) was 77% (active); in test [5] (setting [8]), 99% (active); in test [5] (at 50.0 µM), 99.5% (active); in test [6] (setting [7]), 79% (active); in test [6] (setting [8]), 99% (active); in test [6] (at 50.0 µM), 99.5% (active).
In the case of `Clc1ccccc1/C=C/c1nccc2ccccc12`, the growth inhibition is 15% in test [1] (setting [7]); 98% (active) in test [1] (setting [8]); 94.1% (active) in test [1] (at 50.0 µM); -1% in test [2] (setting [7]); 99% (active) in test [2] (setting [8]); 60.2% in test [2] (at 50.0 µM). The growth inhibition was 18% in test [3] (setting [7]); 98% (active) in test [3] (setting [8]); 72.3% (active) in test [3] (at 50.0 µM); 15% in test [4] (setting [7]); 98% (active) in test [4] (setting [8]); 15.1% in test [4] (at 50.0 µM). The growth inhibition in test [5] (setting [7]) was 64%; in test [5] (setting [8]), 99% (active); in test [5] (at 50.0 µM), 88.5% (active); in test [6] (setting [7]), 1%; in test [6] (setting [8]), 98% (active); in test [6] (at 50.0 µM), 94.2% (active).
For the compound `Cc1[nH]nc(C(=O)N(C)C)c1N=NN(C)C`, the growth inhibition in test [1] (setting [7]) was -61%; in test [1] (setting [8]), 93% (active); in test [1] (at 50.0 µM), 97.8% (active); in test [2] (setting [7]) it was -44%; in test [2] (setting [8]), 91% (active); in test [2] (at 50.0 µM) it was 88.8% (active). Moreover, the growth inhibition in test [3] (setting [7]) was -43%; in test [3] (setting [8]), 88% (active); in test [3] (at 50.0 µM), 82% (active); in test [4] (setting [7]), -50%; in test [4] (setting [8]), 78% (active); in test [4] (at 50.0 µM), 79.8% (active). Further, the growth inhibition in test [5] (setting [7]) was -65%; in test [5] (setting [8]), 83% (active); in test [5] (at 50.0 µM), 79.2% (active); in test [6] (setting [7]) it was -105%; in test [6] (setting [8]), 90% (active); in test [6] (at 50.0 µM), 95.6% (active).
For the compound `N#CC(CC(=O)O)C(c1cccc2ccccc12)c1cccc2ccccc12` (stereo not given), the growth inhibition in test [1] (setting [7]) is 10%; in test [1] (setting [8]), 99% (active); in test [1] (at 50.0 µM) it was 99.1% (active); in test [2] (setting [7]) it was 17%; in test [2] (setting [8]) it was 99% (active); in test [2] (at 50.0 µM), 98.5% (active). Also, the growth inhibition in test [3] (setting [7]) is 4%; in test [3] (setting [8]), 98% (active); in test [3] (at 50.0 µM), 98.8% (active); in test [4] (setting [7]), 4%; in test [4] (setting [8]) it was 99% (active); in test [4] (at 50.0 µM), 97.6% (active). The growth inhibition in test [5] (setting [7]) is 17%; in test [5] (setting [8]), 99% (active); in test [5] (at 50.0 µM), 98.5% (active); in test [6] (setting [7]), 17%; in test [6] (setting [8]), 99% (active); in test [6] (at 50.0 µM) it was 99.2% (active).
In the case of `COC(=O)CC1(O)c2cc(OC)c3cccc(OC)c3c2CCC1(C)C(=O)OC` (stereo not given), the growth inhibition in test [1] (setting [7]) was 88% (active); in test [1] (setting [8]), 97% (active); in test [1] (at 50.0 µM), 92.9% (active); in test [2] (setting [7]), 91% (active); in test [2] (setting [8]), 99% (active); in test [2] (at 50.0 µM), 88.8% (active). Also, the growth inhibition in test [3] (setting [7]) is 85% (active); in test [3] (setting [8]) it was 99% (active); in test [3] (at 50.0 µM) it was 95.2% (active); in test [4] (setting [7]), 80% (active); in test [4] (setting [8]), 97% (active); in test [4] (at 50.0 µM), 96% (active). Besides, the growth inhibition in test [5] (setting [7]) was 83% (active); in test [5] (setting [8]), 98% (active); in test [5] (at 50.0 µM), 88.5% (active); in test [6] (setting [7]), 92% (active); in test [6] (setting [8]), 98% (active); in test [6] (at 50.0 µM), 94.8% (active).
Regarding `Oc1cc(O)cc(O)c1`, the growth inhibition in test [1] (setting [7]) was 10%; in test [1] (setting [8]), 76% (active); in test [1] (at 50.0 µM) it was 15.7%; in test [2] (setting [7]) it was -2%; in test [2] (setting [8]), 18%; in test [2] (at 50.0 µM) it was -4.05%. Further, the growth inhibition was 0% in test [3] (setting [7]); 19% in test [3] (setting [8]); 12.3% in test [3] (at 50.0 µM); 5% in test [4] (setting [7]); 17% in test [4] (setting [8]); 7.85% in test [4] (at 50.0 µM). The growth inhibition in test [5] (setting [7]) is -4%; in test [5] (setting [8]) it was 6%; in test [5] (at 50.0 µM) it was 69%; in test [6] (setting [7]), -5%; in test [6] (setting [8]), 16%; in test [6] (at 50.0 µM), 23.3%.
As for `CCCCCC1OC1CC1OC1CCCCCCCC(=O)OC` (stereo not given), the growth inhibition in test [1] (setting [7]) is -2%; in test [1] (setting [8]), 1%; in test [1] (at 50.0 µM), 36.5%; in test [2] (setting [7]) it was -1%; in test [2] (setting [8]) it was -2%; in test [2] (at 50.0 µM), 18.8%. For the same compound, the growth inhibition in test [3] (setting [7]) was -4%; in test [3] (setting [8]) it was 4%; in test [3] (at 50.0 µM) it was 40.4%; in test [4] (setting [7]), -4%; in test [4] (setting [8]) it was -8%; in test [4] (at 50.0 µM) it was -27.4%. Further, the growth inhibition in test [5] (setting [7]) is -1%; in test [5] (setting [8]), -7%; in test [5] (at 50.0 µM), 50.1%; in test [6] (setting [7]) it was 4%; in test [6] (setting [8]) it was 1%; in test [6] (at 50.0 µM) it was 59%.
As for `Cc1[nH]nc(C(=O)N/N=C/c2cccs2)c1N=NN(C)C`, the growth inhibition in test [1] (setting [7]) was 73% (active); in test [1] (setting [8]) it was 96% (active); in test [1] (at 50.0 µM), 97.2% (active); in test [2] (setting [7]), 15%; in test [2] (setting [8]) it was 98% (active); in test [2] (at 50.0 µM) it was 82.9% (active). In addition, the growth inhibition in test [3] (setting [7]) was 19%; in test [3] (setting [8]) it was 73% (active); in test [3] (at 50.0 µM) it was 97% (active); in test [4] (setting [7]), -3%; in test [4] (setting [8]) it was 96% (active); in test [4] (at 50.0 µM), 99.3% (active). Also, the growth inhibition in test [5] (setting [7]) was -1%; in test [5] (setting [8]), 95% (active); in test [5] (at 50.0 µM), 87.6% (active); in test [6] (setting [7]) it was 80% (active); in test [6] (setting [8]), 98% (active); in test [6] (at 50.0 µM), 99% (active).
In the case of `CC(C)=CC[P+](CCCCCC[P+](CC=C(C)C)(c1ccccc1)c1ccccc1)(c1ccccc1)c1ccccc1`, the growth inhibition in test [1] (setting [7]) is -4%; in test [1] (setting [8]) it was 9%; in test [1] (at 50.0 µM) it was 31.6%; in test [2] (setting [7]) it was -1%; in test [2] (setting [8]) it was 9%; in test [2] (at 50.0 µM) it was 40.8%. Also, the growth inhibition was -3% in test [3] (setting [7]); 27% in test [3] (setting [8]); 59.5% in test [3] (at 50.0 µM); -5% in test [4] (setting [7]); 16% in test [4] (setting [8]); 4.75% in test [4] (at 50.0 µM). The growth inhibition in test [5] (setting [7]) was -3%; in test [5] (setting [8]), 15%; in test [5] (at 50.0 µM), 48.3%; in test [6] (setting [7]), -1%; in test [6] (setting [8]), 27%; in test [6] (at 50.0 µM) it was 89.2% (active).
